The text below walks through data of PubChem BioAssay (Tox21).

Records with an inconclusive call do not appear. Unmarked numbers belong to inactive results. Activity calls are given as the source filed them. Calls follow the shape of the dose curve; as a rule, active = well fitted inhibition curve with a large enough effect in the signal ratio in the repeat runs, with a control signal flat; inconclusive = weak or mixed curves, or effect the other way; inactive = flat fitted curve, though single readings scatter; the % refers to the signal ratio. Square brackets hold non-standard residues; d marks the D form. Peptide text beside a SMILES is read from it. * marks the point of attachment. Sta = CC(C)C[C@H](N)[C@@H](O)CC(=O)O; Isovaleryl = CC(C)CC(=O)*
% is scaled to controls: 0 for no effect and ±100 for the full control effect; potency is read from the fitted curve at half-maximal effect.

Sequence of D(2) dopamine receptor (Homo sapiens) (P14416 whole entry, looked up): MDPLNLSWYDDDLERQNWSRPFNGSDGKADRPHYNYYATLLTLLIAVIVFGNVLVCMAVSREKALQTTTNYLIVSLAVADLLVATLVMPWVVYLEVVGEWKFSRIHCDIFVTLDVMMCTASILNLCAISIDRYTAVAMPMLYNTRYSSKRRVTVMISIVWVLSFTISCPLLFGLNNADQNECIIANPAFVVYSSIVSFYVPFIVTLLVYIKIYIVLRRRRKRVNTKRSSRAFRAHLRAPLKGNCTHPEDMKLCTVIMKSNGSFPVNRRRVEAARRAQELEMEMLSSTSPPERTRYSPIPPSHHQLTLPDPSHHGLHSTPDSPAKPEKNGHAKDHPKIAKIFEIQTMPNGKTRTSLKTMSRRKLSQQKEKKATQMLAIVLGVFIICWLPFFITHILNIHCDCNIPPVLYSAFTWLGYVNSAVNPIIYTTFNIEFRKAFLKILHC

This assay has as its target D(2) dopamine receptor (Homo sapiens) (UniProt P14416). The assay can be described thus: Dopamine D2 receptor (DRD2) small molecule antagonists, cell-based qHTS assay (AID 1963595). Particulars: HEK293-DRD2 cAMP HTRF antagonist mode; series mostly up to 92.4 µM; activity change, negative = inhibition: at the top concentration. The text has this: National Center for Advancing Translational Sciences [NCATS]
Division of Preclinical Innovation [DPI]
U.S. Environmental Protection Agency [EPA]
National Institutes of Environmental Health Sciences [NIEHS]
National Toxicology Program [NTP]
U.S. Food and Drug Administration [FDA]
DRD2 is the D2 subtype of the dopamine receptor, which is coupled to Gi subtype of G protein-coupled receptor. This G protein-coupled receptor inhibits adenylyl cyclase activity. The DRD2-HEK293 cell line stably expressing D2 dopamine receptor can be used for screening agonists and antagonists of interactions between D2 and its ligands. The Hek293-DRD2 cAMP assay is based on HTRF technology. It measures changes of cAMP accumulation in response to Gi coupled GPCR activation or inhibition.
Tox21 Assay Protocol Summary:
DRD2-Hek293 cells were dispensed at 600 cells/3uL/well in 1536-well white plates using a Multidrop Dispenser. After the assay plates were incubated at a 37 C/5% CO2 incubator for 24 h, 1 uL of Ro20-1724 at final concentration of 0.1 mM was transferred to the assay plate by a Flying Reagent Dispenser. Following Ro20-1724 addition, 23 nL of compound dissolved in DMSO, positive controls or DMSO only was added to the assay plates via Wako pintool station. The assay plates were incubated at room temperature for 10 min. Next, 1 uL of mixture of NKH477 (final concentration at 200 nM) and quinpirole (final concentration at 12 nM) was added into the plates. After the assay plates were incubated at room temperature for an additional 30 min, 2.5 ul/well of cAMP-d2 and 2.5 ul/well of anti-cAMP-cryptate were added respectively into the assay plates using a Flying Reagent Dispenser. The plates were incubated at room temperature for 1 h. The fluorescence intensity in the plates was measured at 340 nm excitation and 665 & 620 nm emission by an Envision plate reader.
As for `Brc1ccc(-c2ccccc2)cc1`, the “activity change, negative = inhibition” value is 1.26%.

As for `O=C(c1ccc(O)cc1)c1ccc(Cl)cc1`, the “activity change, negative = inhibition” value was -4.37%. Turning to `CCCCCCCC/C=C/C(=O)O`, the “activity change, negative = inhibition” value is -2.02% [at 42.5 µM]. On to `COC(=O)CS`, for which the “activity change, negative = inhibition” value was 3.78%. As for `CC(C)CC(=O)N[C@H](C(=O)N[C@H](C(=O)N[C@@H](CC(C)C)[C@@H](O)CC(=O)N[C@@H](C)C(=O)N[C@@H](CC(C)C)[C@@H](O)CC(=O)O)C(C)C)C(C)C` (Isovaleryl-VV[Sta]A[Sta]-OH), the “activity change, negative = inhibition” value is -1.29% [at 42.5 µM]. Take `OC(CCCN1CCCCC1)(c1ccccc1)c1ccccc1`: the Potency is 5.96 µM (active). As for `OCC(O)[C@@H](O)[C@H](O)[C@H](O)CO[C@H]1O[C@H](CO)[C@@H](O)[C@H](O)[C@H]1O` (stereo not given in full), the “activity change, negative = inhibition” value was 4.58%.

On to `CCC(O)C(C)(C)C` (stereo not given), for which the “activity change, negative = inhibition” value is 2.31%.

On to `C=CC(=O)OCC(Br)CBr` (stereo not given), for which the “activity change, negative = inhibition” value was 1.11%. The same measure, in the same setting: then `Nc1nc(N)c(-c2ccccc2)s1`, with 0.591% [at 42.5 µM]; and `COc1ccc(OC(=O)N(CC(=O)O)Cc2ccc(OCCc3nc(-c4ccccc4)oc3C)cc2)cc1`, with 7.34% [at 42.5 µM].

With `OCCC(F)(F)C(F)(F)C(F)(F)C(F)(F)C(F)(F)C(F)(F)C(F)(F)C(F)(F)F`, the “activity change, negative = inhibition” value was 4.23%.

`CCC(=O)c1cccc(Cl)c1`: the “activity change, negative = inhibition” value is 0.53%. On to `OCC(CBr)(CBr)CBr`, for which the “activity change, negative = inhibition” value is -2.43%.

For the compound `Cc1c(Cl)cccc1Nc1ccccc1C(=O)O`, the “activity change, negative = inhibition” value is 5.63% [at 42.5 µM]. `O=C1CCCCCCCCCCC(=O)OCCO1`: the “activity change, negative = inhibition” value is -0.981%. As to `CCCCCCCCCCCl`, the “activity change, negative = inhibition” value is -2.76%. The same measure, in the same setting: then `O=C1OCCN1/N=C/c1ccc([N+](=O)[O-])o1`, with 11.9% [at 42.5 µM]; and `C[C@@H]1O[C@@H](O[C@@H]2[C@@H](O)[C@H](OCCc3ccc(O)c(O)c3)O[C@H](CO[C@@H]3O[C@H](CO)[C@@H](O)[C@H](O)[C@H]3O)[C@H]2OC(=O)/C=C/c2ccc(O)c(O)c2)[C@H](O)[C@H](O)[C@H]1O`, with 13.6%.

For the compound `CC(C)=CCC/C(C)=C\C#N`, the “activity change, negative = inhibition” value was -4.34%.

For `C[C@H]1O[C@@H](n2cc(F)c(=O)[nH]c2=O)[C@H](O)[C@@H]1O`, the “activity change, negative = inhibition” value is -1.83% [at 42.5 µM].

As to `CC(C)(C)C(=O)/C=C/c1ccc(Cl)cc1`, the “activity change, negative = inhibition” value is 2.22%. On the same count and under the same terms, with `CCCCCCCCCCCCC` the figure was -4.64%; with `CCOC(=O)COc1ccc(C)cc1`, 5.52%; with `O=C(NS(=O)(=O)/C=C/c1ccccc1)c1ccc(F)cc1Cl`, -7.5%. As for `CC1=C(C)C(=O)C(CCCCC#CCCCC#CCO)=C(C)C1=O`, the “activity change, negative = inhibition” value is -2.23% [at 42.5 µM]. Regarding `CC(C)=CCC/C(C)=C/CC/C(C)=C/CO`, the “activity change, negative = inhibition” value is 7.63%. The same measure, in the same setting: then `O=C1OC(O)C(C(Cl)Cl)=C1Cl` (stereo not given), with 8.32%; and `CC(C)(C)OC(=O)N1C[C@@H](F)C[C@H]1C(=O)O`, with 1.37%; and `CCCCCCCCCCCC(=O)Cl`, with -5.62%. For `CC(C)(C)C(=O)OCOC(=O)[C@@H]1N2C(=O)[C@@H](NC(=O)[C@H](N)c3ccccc3)[C@H]2SC1(C)C`, the “activity change, negative = inhibition” value was 3.27% [at 42.5 µM]. On to `Cc1cc(SC2=C(O)C[C@@](CCc3ccc(N)cc3)(C(C)C)OC2=O)c(C(C)(C)C)cc1CO`, for which the “activity change, negative = inhibition” value is 1.3%. On the same count and under the same terms, then `Nc1ccc(Cl)cc1[N+](=O)[O-]`, with -5.21%; and `O=C(C(Cl)Cl)N1CCOC12CCCCC2`, with 0.805%.

Take `CC(C)Oc1ccccc1O`: the “activity change, negative = inhibition” value was -9.75%. The same measure, in the same setting: then `CC(=O)c1ccc2ccc3ccccc3c2c1`, with -15.3%; and `CCn1cc(C(=O)O)c(=O)c2cc(F)c(N3CCN(C)CC3)cc21`, with 4.28% [at 18.9 µM]. Still for that read-out and setting: with `C=C(C)C(=O)OCCN(CC)CC` the figure was -0.65%; with `COC(=O)c1ccccc1Cl`, 2.45%; with `Cc1oc(=O)oc1COC(=O)[C@@H]1N2C(=O)[C@@H](NC(=O)[C@H](N)c3ccccc3)[C@H]2SC1(C)C`, -8.15% [at 42.5 µM].
